Inconclusive results are not listed. Active and inactive are the calls of the source. Calls come from the whole dose curve; as a rule, active = well fitted activation curve with a large enough effect in the repeat runs; inconclusive = weak or mixed curves; inactive = flat fitted curve, though single readings scatter.
test: A CellTox Green Cytotoxicity Assay to monitor cytotoxicity in HepG2 cells - 40 hour (AID 1224879); conditions: CellTox Green fluorescence; series mostly up to 76.8 µM; cytotoxicity increase: at the top concentration; note: nearly all actives have a fitted effect of over 40% in size
Procedure, shortened: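 Cells and non-lytic dye reagent are dispensed together (600 HepG2 cells/well) and incubated 5 h before DMSO compound transfer. Kinetic fluorescence is then recorded in the same wells during 40 h at 37 C.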
% is set by controls: 0 for no effect and ±100 for the full control effect; potency is the fitted concentration of half-maximal effect.

| SMILES | cytotoxicity increase | Potency |
| --- | --- | --- |
| O=C(O)C[C@H](NC(=O)OCc1ccccc1)C(=O)O | -0.673% (inactive) | – |
| CCCCCCCCCI | -14% (inactive) | – |
| O=C=Nc1ccc(Cl)c(Cl)c1 | -0.228% (inactive) | – |
| C[C@@H](O)[C@H]1C(=O)N2C(C(=O)O)=C([C@H]3CCCO3)S[C@H]12 | -50.7% [at 35.3 µM] (inactive) | – |
| c1ccc(C[n+]2cccc3ccccc32)cc1 | -9.43% (inactive) | – |
| CN(C)CCN1C(=O)c2ccccc2N(C)c2ccccc21 | 2.95% [at 35.3 µM] (inactive) | – |
| CC(C)C=O | -4.57% (inactive) | – |
| CCC1(CO)COCOC1 | -11.5% (inactive) | – |
| Cc1cscn1 | -6.03% (inactive) | – |
| C[C@H]1C[C@H](O)c2ccsc2S1(=O)=O | 0.333% [at 35.3 µM] (inactive) | – |
| O=C(/C=C/c1ccccc1)OCCc1ccccc1 | -1.27% (inactive) | – |
| CC1(C)[C@H](C(=O)O)N2C(=O)C[C@H]2S1(=O)=O | -18.6% [at 35.3 µM] (inactive) | – |
| CC=C(Cl)Cl | 3.61% (inactive) | – |
| COC(=O)[C@H]1[C@H]2C[C@@H]3c4[nH]c5cc(OC)ccc5c4CCN3C[C@H]2C[C@@H](OC(=O)/C=C/c2ccc(O)c(OC)c2)[C@@H]1OC | – | 23.9 µM (active) |
| NCCNCCO | 11.7% (inactive) | – |
| N#CCc1ccc(Cl)cc1Cl | 28.6% (inactive) | – |
| CCCCC(CC)CN (centres undefined) | 9.35% (inactive) | – |
| CC(CN(C)C)C(C)(O)Cc1ccc(Cl)cc1 (centres undefined) | 19.7% [at 35.3 µM] (inactive) | – |
| C[C@@]12CCC[C@H]1[C@@H]1CC[C@H]3C[C@@H](O)CC[C@]3(C)[C@H]1CC2 | 21.4% [at 35.3 µM] (inactive) | – |
| C[C@]1(Cn2ccnn2)[C@H](C(=O)O)N2C(=O)C[C@H]2S1(=O)=O | 1.23% [at 35.3 µM] (inactive) | – |

| SMILES | cytotoxicity increase | Potency |
| --- | --- | --- |
| Cc1ccccc1N=C(N)Nc1ccccc1C | 7.22% (inactive) | – |
| O=C(O)c1ccc(OCCCOc2ccc(C(=O)O)cc2)cc1 | -0.208% [at 35.3 µM] (inactive) | – |
| CC1(C)S[C@@H]2[C@H](NC(=O)C(c3ccccc3)S(=O)(=O)O)C(=O)N2[C@H]1C(=O)O (some centres undefined) | -16.1% [at 35.3 µM] (inactive) | – |
| NC(=O)c1ccncc1 | -0.0602% (inactive) | – |
| CO[C@]1(NC(=O)CSC(F)F)C(=O)N2C(C(=O)O)=C(CSc3nnnn3CCO)CO[C@H]21 | -15.5% [at 35.3 µM] (inactive) | – |
| CCCCN(CCN(CCCC)C(=O)N1CCOCC1)C(=O)N1CCOCC1 | 24.2% [at 35.3 µM] (inactive) | – |
| O=C1CCCCCCCCCCOCCCCO1 | 29% (inactive) | – |
| C=C(C)C(=O)OCCOCCOC(=O)C(=C)C | -2.94% (inactive) | – |
| COC(=O)C1=C(C)NC(C)=C(C(=O)O[C@@H]2CCCN(Cc3ccccc3)C2)[C@@H]1c1cccc([N+](=O)[O-])c1 | 14.7% [at 35.3 µM] (inactive) | – |
| CCCCCC[C@@H](O)C/C=C\CCCCCCCC(=O)OCC(O)CO (some centres undefined) | 15.1% (inactive) | – |
| Cc1c(C)c2c(c(C)c1OC(=O)CCC(=O)OCCO)CC[C@@](C)(CCC[C@H](C)CCC[C@H](C)CCCC(C)C)O2 | -0.257% [at 35.3 µM] (inactive) | – |
| O=C(Cn1ccnc1[N+](=O)[O-])NCCO | -10.4% [at 35.3 µM] (inactive) | – |
| Cc1ccccc1S | -0.9% [at 35.3 µM] (inactive) | – |
| CC[N+](CC)(CCNC(=O)C(=O)NCC[N+](CC)(CC)Cc1ccccc1Cl)Cc1ccccc1Cl | -0.0754% [at 35.3 µM] (inactive) | – |
| C=C1CCC2CC1C2(C)C (centres undefined) | -1.32% (inactive) | – |
| CCCCCCC(C)(C)C(=O)O | 0.123% (inactive) | – |
| Cc1ccc(C(C)(C)O)cc1 | 18.6% (inactive) | – |
| CCCCCC#CC(=O)OC | -5.3% (inactive) | – |
| CCCCCCCC/C=C\CCCCCCCCO | 1.43% (inactive) | – |

Source: PubChem BioAssay (Tox21)
